Experimental data taken from publication PMC5540273 (PLoS ONE, 2017).

Experiments:
Settings in all cases: concentration: 1 μM, replicates: in singlicate; n = 1
PIM1 = test system: PIM1
PIM2 = test system: PIM2
PIM3 = test system: PIM3
PIP5K1A = test system: PIP5K1A
PIP5K1C = test system: PIP5K1C
PIP5K2B = test system: PIP5K2B
PIP5K2C = test system: T1, PIP5K2C
T1 construct: gene PIP4K2C

PKAC-alpha = test system: T2, PKAC-alpha
T2 construct: gene PRKACA

PKAC-beta = test system: T3, PKAC-beta
T3 construct: gene PRKACB

PKMYT1 = test system: PKMYT1
PKN1 = test system: PKN1
PKN2 = test system: PKN2
PLK1 = test system: PLK1
PLK2 = test system: PLK2
PLK3 = test system: PLK3
PLK4 = test system: PLK4
PRKCD = test system: PRKCD
PRKCE = test system: PRKCE
PRKCH = test system: PRKCH
PRKCI = test system: PRKCI
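Further: KINOMEscan kinase panel screen.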

| Compound | %Inh (PIM1) [%] | %Inh (PIM2) [%] | %Inh (PIM3) [%] | %Inh (PIP5K1A) [%] | %Inh (PIP5K1C) [%] | %Inh (PIP5K2B) [%] | %Inh (PIP5K2C) [%] | %Inh (PKAC-alpha) [%] | %Inh (PKAC-beta) [%] | %Inh (PKMYT1) [%] | %Inh (PKN1) [%] | %Inh (PKN2) [%] | %Inh (PLK1) [%] | %Inh (PLK2) [%] | %Inh (PLK3) [%] | %Inh (PLK4) [%] | %Inh (PRKCD) [%] | %Inh (PRKCE) [%] | %Inh (PRKCH) [%] | %Inh (PRKCI) [%] |
| --- | --- | --- | --- | --- | --- | --- | --- | --- | --- | --- | --- | --- | --- | --- | --- | --- | --- | --- | --- | --- |
| COc1ccc(Nc2nccc(-c3cccc(NC(=O)c4cc5cc(F)ccc5[nH]4)c3)n2)cc1 [GSK1229782] | 36 | 0 | 30 | 0 | 15 | 12 | 81 | 15 | 21 | 6 | 0 | 0 | 24 | 0 | 0 | 4 | 42 | 43 | 20 | 32 |
| Cc1ccc(NC(=O)Nc2cccc(Cl)c2)cc1-c1ccc(C(=O)Nc2ccncc2)cc1 [GSK1398468] | 15 | 0 | 0 | 0 | 33 | 0 | 28 | 0 | 4 | 0 | 0 | 0 | 0 | 0 | 1 | 0 | 0 | 12 | 5 | 0 |
| COc1ccc(C2=C(Nc3cccc(C(=O)O)c3)C(=O)NC2=O)cc1 [SB-390765] | 5 | 6 | 11 | 13 | 4 | 16 | 0 | 12 | 25 | 0 | 18 | 7 | 21 | 48 | 21 | 2 | 5 | 25 | 4 | 47 |
| COc1ccc2nc(-c3cccc(C)n3)nc(Nc3ccncc3)c2c1 [GSK204919] | 0 | 0 | 0 | 4 | 28 | 0 | 0 | 3 | 0 | 1 | 3 | 0 | 0 | 0 | 0 | 0 | 0 | 0 | 30 | 31 |
| O=C(Nc1n[nH]c2nc(-c3nccs3)c(Br)cc12)C1CC1 [SB-742251] | 0 | 0 | 0 | 7 | 67 | 23 | 27 | 0 | 0 | 3 | 6 | 0 | 0 | 0 | 0 | 0 | 0 | 11 | 0 | 5 |
| COc1ccc(CNC(=O)NC2CCN(c3ccnc(Nc4cc(OC)c(OC)c(OC)c4)n3)C2)cc1 (stereo not shown) [GSK1379748] | 7 | 0 | 0 | 36 | 73 | 7 | 87 | 0 | 0 | 3 | 0 | 0 | 0 | 0 | 0 | 19 | 0 | 14 | 0 | 30 |
| Cl.c1ccc(-c2n[nH]cc2-c2ccnc(-c3ccc(CN4CCOCC4)cc3)c2)nc1 [GW776245] | 13 | 13 | 15 | 0 | 27 | 30 | 0 | 10 | 13 | 0 | 0 | 0 | 17 | 0 | 4 | 0 | 11 | 0 | 0 | 48 |
| COc1cccc(NC(=O)NC2CCN(c3ccnc(Nc4ccc(F)cc4)n3)C2)c1 (stereo not shown) [GSK1379721] | 9 | 0 | 0 | 38 | 59 | 0 | 0 | 0 | 0 | 0 | 8 | 0 | 7 | 0 | 7 | 3 | 0 | 14 | 0 | 4 |
| Cc1cc(NCC(c2ccccc2)c2ccccc2)nc(NCc2ccc(C(F)(F)F)cc2)n1 [GW497681] | 12 | 0 | 0 | 0 | 53 | 8 | 0 | 0 | 0 | 0 | 0 | 0 | 0 | 0 | 0 | 3 | 0 | 0 | 0 | 2 |
| COc1cc2ncnc(Nc3ccc4nc(-c5ccccc5)[nH]c4c3)c2cc1OC.Cl [GW282450] | 0 | 0 | 0 | 6 | 54 | 3 | 11 | 6 | 0 | 10 | 0 | 0 | 9 | 0 | 0 | 94.5 | 14 | 17 | 0 | 31 |
| COc1ccc(Nc2nccc(NCCNC(=O)Nc3ccccc3F)n2)cc1 [GSK1379901] | 0 | 0 | 0 | 35 | 33 | 14 | 56 | 0 | 0 | 4 | 16 | 0 | 0 | 0 | 0 | 0 | 0 | 19 | 19 | 23 |
| Cn1ccc2ncnc(Oc3ccc(Nc4nc5ccccc5[nH]4)cc3)c21 | 0 | 0 | 0 | 0 | 25 | 26 | 16 | 3 | 0 | 18 | 0 | 0 | 0 | 0 | 0 | 62 | 12 | 0 | 13 | 0 |
| Clc1cc(Cl)cc(Nc2ccnc(Nc3cc(Cl)cc(Cl)c3)n2)c1 [GSK175726] | 20 | 0 | 0 | 9 | 39 | 7 | 26 | 10 | 0 | 8 | 31 | 0 | 0 | 3 | 1 | 78 | 7 | 13 | 22 | 15 |
| Cc1cccc(-c2nc(Nc3ccncc3)c3ccccc3n2)n1 [GW855857] | 0 | 18 | 0 | 10 | 40 | 0 | 18 | 23 | 30 | 0 | 0 | 0 | 6 | 0 | 0 | 0 | 29 | 0 | 0 | 32 |
| O=S(=O)(c1ccc(-c2ccnc3[nH]ccc23)cc1)N1CCCC1 [GSK846226] | 13 | 0 | 8 | 37 | 19 | 0 | 0 | 81 | 71 | 0 | 40 | 0 | 0 | 4 | 0 | 0 | 0 | 2 | 0 | 20 |
| COc1cc(Nc2nccc(N3CCC(NC(=O)Nc4cc(C)ccc4C)C3)n2)cc(OC)c1OC (stereo not shown) [GSK1379762] | 0 | 0 | 0 | 0 | 21 | 16 | 70 | 5 | 0 | 0 | 41 | 0 | 0 | 0 | 0 | 28 | 0 | 0 | 7 | 33 |
| Cc1cccc(-c2cc(Nc3ccncc3)c3ccccc3n2)n1 [GSK223675] | 23 | 0 | 19 | 0 | 25 | 4 | 8 | 0 | 0 | 0 | 46 | 0 | 1 | 0 | 0 | 2 | 0 | 0 | 0 | 17 |
| CC1=C(C(=O)Nc2cc3cn[nH]c3cc2F)C(c2ccc(C(F)(F)F)cc2)CC(=O)N1 (stereo not shown) [GSK429286] | 0 | 0 | 0 | 0 | 10 | 17 | 11 | 45 | 60 | 17 | 56 | 0 | 0 | 0 | 0 | 0 | 0 | 0 | 0 | 19 |
| CN(C)CCN(C)C(=O)c1cc(-c2ccncc2)c(-c2ccc(Cl)c(O)c2)o1.Cl.Cl [SB-710397] | 0 | 0 | 0 | 1 | 67 | 8 | 42 | 9 | 0 | 0 | 17 | 0 | 8 | 0 | 0 | 0 | 0 | 47 | 22 | 33 |
| O=C(Nc1ccccc1)Nc1cccc(Oc2ccc3nccn3n2)c1 | 0 | 2 | 0 | 9 | 49 | 15 | 48 | 48 | 70 | 0 | 0 | 0 | 33 | 0 | 0 | 0 | 16 | 0 | 0 | 21 |
